The supplement of paper PMC3334620
The full ranking holds about 33,000 sequences; the median of “E-score (-0.5 to 0.5)” is about -0.013, and the highest 2% start at about 0.3. This is one part of a sample in which the highest values are shown more often than they occur.

Target: T1, Msn1 (UniProt P22148)
T1 sequence: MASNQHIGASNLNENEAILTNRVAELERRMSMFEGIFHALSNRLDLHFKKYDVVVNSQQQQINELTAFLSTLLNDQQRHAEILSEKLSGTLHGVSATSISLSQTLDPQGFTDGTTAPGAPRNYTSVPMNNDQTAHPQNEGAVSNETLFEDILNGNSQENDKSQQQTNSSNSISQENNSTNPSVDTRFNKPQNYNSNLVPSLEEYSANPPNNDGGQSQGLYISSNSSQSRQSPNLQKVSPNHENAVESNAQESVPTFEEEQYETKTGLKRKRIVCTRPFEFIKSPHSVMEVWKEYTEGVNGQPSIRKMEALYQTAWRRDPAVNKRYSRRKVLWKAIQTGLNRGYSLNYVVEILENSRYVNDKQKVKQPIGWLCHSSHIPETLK
Assay: PBM E-score (8-mer binding enrichment) (E-score (-0.5 to 0.5)); higher = stronger / more preferred TF binding
Details: protein concentration: 200 nM; construct: GST-full length
Method: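 Universal 'all 10-mer' protein binding microarrays (Agilent AMADID 015681) probed with GST-tagged S. cerevisiae TFs (full-length or DBD) made by in vitro transcription/translation (PURExpress), about 100-200 nM. Bound TF was detected with fluorescent anti-GST. Each ungapped 8-mer (which stands for itself and its reverse complement) is scored by the PBM enrichment score (E-score), a modified Wilcoxon-Mann-Whitney statistic from -0.5 to +0.5, computed with the Universal PBM Analysis Suite. Scale: above 0.35 generally sequence-specific binding.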

Sequence | PBM E-score
GTGGACAC | 0.356
AAGGACAC | 0.449
CACAAATC | 0.0687
CCGTCCAG | -0.00159
ACGTCTGG | 0.154
AGTAACGC | -0.119
TGTCGCAA | 0.324
ACAATGTG | 0.0288
ATTTTGTG | 0.144
AACTACTT | 0.00311
AGATGTCG | 0.0151
ACTAACGC | -0.108
CGACCTGA | 0.0583
TCGGACCA | 0.12
CTAAGCCC | -0.154
CTTAGGAC | 0.269
GCGGACAA | 0.44
ATCGCGTA | -0.176
AATCTTGG | 0.0184
GTCGGAGA | 0.0165
CCAAATGG | 0.169
ATATTGTC | 0.427
ACTGGACT | 0.105
CCAATGTA | 0.0173
ATGATCTG | 0.0873

Sequence | PBM E-score
TAGGAACA | 0.0697
AAAAATTC | 0.182
AATGACAT | 0.42
ATTACTGG | -0.119
ACCGGACA | 0.306
CCCAGACC | -0.348
ATTAGACA | 0.295
TAAGGATA | 0.13
CCGGGACC | -0.159
CAGTGCTC | -0.259
AATGTTTC | 0.105
CCACATAC | 0.0664
CGAGCTAG | -0.0663
GATTGCTA | -0.0824
CACCTTCG | -0.0896
ACCGCCAG | -0.04
GCGTCCCA | 0.0223
GCAATGAA | 0.0712
CCTAACGC | -0.129
CCAAATGA | 0.05
CAATGAAA | 0.0415
AATTTGAC | 0.194
AACAAATC | 0.0327
GTCCTAAA | 0.365
CGGACCTA | 0.00062

Sequence | PBM E-score
TGACATAA | 0.364
CCTTGTCC | 0.449
GACATACA | 0.414
GCGGTCAC | -0.172
CATTGCAC | 0.0641
AAGTACAT | 0.356
ATCCCACG | -0.0996
CAGTCACG | -0.198
CAAATGTG | 0.229
ACCCTGAG | -0.0157
GAATGACC | 0.201
TACAGCAA | 0.00838
ATCGGACG | 0.00151
ACTGGCAA | 0.0309
ACGAGCTC | -0.0205
TCTAAAGA | 0.205
ACTCGAGT | 0.14
CATGGACG | 0.137
AGTACCAA | 0.175
CCCTAAAC | -0.171
GCCTACAA | -0.0308
ATGGGACG | -0.188
ATCCTAGA | -0.0654
GATGTCCA | 0.458
ACTTGTCT | 0.407

Sequence | PBM E-score
CCATGTCC | 0.434
ACATGTAG | 0.244
GACAAAAA | 0.466
ACATAAAT | 0.307
ACAGCCGA | -0.16
GCCCAGAA | 0.0114
GAAATGTA | 0.245
GTGTCCAA | 0.389
CATGTCAC | 0.291
AGCAGACA | 0.0142
CTCGTCCC | 0.228
ATGGACGC | 0.122
CTGGACAG | 0.0403
AATATGTA | 0.335
AGGGGCAG | -0.13
CTGAGACA | 0.319
GTGACATA | 0.328
GTGACGAA | -0.0509
GGCGGACA | 0.273
AACTTGTC | 0.391
GAATTGCC | 0.0969
AATTGTGC | 0.0159
ATCATGTC | 0.278
GTGAGGCA | -0.0279
ACGACATG | 0.364

Sequence | PBM E-score
CACTTGTC | 0.408
GAAGGACC | -0.139
AGCCAGAC | -0.072
CCAGCGGC | -0.0286
GCAGCCCA | -0.0983
GCATTTGA | 0.051
GGTTTGCA | -0.172
GGTCTGAA | 0.0803
ATCCATTA | 0.0133
AACAGCGG | -0.0502
ACGGGAGG | -0.268
AGACATTA | 0.429
ATTTGCCC | 0.0584
CAGTGTCA | -0.105
GAACTGAA | -0.00121
AGTTATTA | 0.0736
CGCGACAG | -0.00106
AAAAAATG | 0.287
ACTTTGTG | 0.0353
GTTGTCTA | 0.165
AACTTGTG | 0.132
AGTGAGGA | -0.0425
CACATTAC | 0.0152
AAAGACTT | 0.0779
AACATATA | 0.0881

Sequence | PBM E-score
CCCGGACC | -0.11
CCTTTCGC | -0.146
AGTACAAG | 0.251
ACATATGA | 0.311
ACATATTC | 0.34
CATGACAG | 0.13
ACTTGGCT | -0.176
GATAGACC | -0.0609
CGATGACA | 0.314
ACATGTTC | 0.147
ATAAGGAC | 0.369
CCCAGCAC | -0.148
AGGTCCGG | 0.041
AATGTATA | 0.323
CGCCCTTA | -0.0904
CGGACGAG | 0.0588
CAAGAAAG | 0.0067
AGAGACAT | 0.43
ATTGGAAG | -0.0559
CTCACGGA | 0.0943
AGCTCTAC | -0.104
ACCGAATG | -0.0786
ACACATTC | 0.11
GGATCATA | -0.0918
ATTGAACA | 0.124

Sequence | PBM E-score
AGGTAACA | 0.113
AATGTACG | 0.274
AGTTACAT | -0.0774
CTGTACAA | 0.161
ATCCTAAC | 0.0664
ATTATAAG | 0.103
CCGGACAG | 0.227
TCCTGAGA | 0.0942
ACTGTACT | -0.00421
CTTCGTCC | -0.0108
GCATTTAA | 0.0963
GTATGACA | 0.294
ATACACTG | 0.0602
CCGAGACA | 0.319
TCCGACAA | 0.372
AGAGTCCG | 0.0522
AGGATACG | -0.105
AAAAATGA | 0.143
TCTGTCCA | 0.363
AAAAGACC | 0.00338
CAGGTTGC | 0.0156
AGGTCCAG | 0.0683
ACGGACAG | 0.175
GCTTCTAC | -0.0502
CGCTACCG | 0.00385

Sequence | PBM E-score
TACAAAAA | 0.264
CAGACACG | 0.147
ATGCCAAC | 0.0264
ATACATGA | 0.073
GCACCCAC | -0.091
AAATTGTC | 0.449
GAGTTCCC | 0.0462
AGAACAAA | 0.303
CCTGGACC | 0.0101
TGTATCAA | 0.325
GCGCTAGC | -0.0831
ACATTTCG | 0.241
AATGACAG | 0.151
CCGGGATA | 0.101
TCCGGACA | 0.453
GCCTACCA | -0.174
AGACAACC | 0.208
ACGGACTC | 0.00234
GAGAGACA | 0.246
GAAGACAA | 0.36
AAGACATA | 0.382
TATATGCA | 0.102
GAGGACTC | -0.078
ACTTTGTA | 0.129
CGTTGTCC | 0.413

Sequence | PBM E-score
TCTTGTCA | 0.238
GATTGTCA | 0.245
GCCTAAAC | 0.0003
ATTAGGAC | 0.37
TGTCATAA | 0.397
CTTTGTCC | 0.485
AAGTCTAG | -0.107
CAACAAAC | -0.0143
CTCTTGCC | -0.0644
GAGATGAA | 0.024
AGTCTAAA | 0.0711
CTGAGCTC | 0.0318
GGGACGAA | 0.187
TCAAATAA | 0.234
TACAAGAA | 0.169
CAAATGTA | 0.276
TAAGGAGA | -0.255
CTGTCCCC | 0.00412
ATCCGGGA | -0.0993
